{
  "source": "PubChem BioAssay (Tox21)",
  "note": "Records with an inconclusive call do not appear. Entries that show only a call come without a potency. A number with no mark means an inactive call. The source made the active and inactive calls. Calls come from the whole dose curve; as a rule, active = well fitted cell-killing curve with a large enough effect in the repeat runs; inconclusive = weak or mixed curves, or effect the other way; inactive = flat fitted curve, though single readings scatter. Potency is the fitted concentration of half-maximal effect.",
  "data": [
    {"assay": "qHTS RealTime-Glo MT Cell Viability Assay in HEK293 cells - 8 hour (AID 1224887); note: nearly all actives have a fitted effect of over 50% in size; for activity change, negative = cytotoxicity: top concentration of the series differs between compounds", "details": "RealTime-Glo luminescence; series mostly up to 76.8 µM", "description": "U.S. Tox21 Program National Center for Advancing Translational Sciences [NCATS] NIH Chemical Genomics Center [NCGC] U.S. Environmental Protection Agency [EPA] National Institutes of Environmental Health Sciences [NIEHS] National Toxicology Program [NTP] U.S. Food and Drug Administration [FDA] Tox21 Assay Overview: Measure of cell viability is critical in the cell-base assay. Analysis of cell viability is necessary for the characterization of cell responses to cytotoxic drugs and environmental stress. A RealTime-Glo MT Cell Viability Assay to monitor cell viability in real time of continues cell culture during 40 hours of compound treatment was used to screen Tox21 10K library compounds in Hek293 cells. The RealTime-Glo MT Cell Viability Assay is a nonlytic, homogeneous, bioluminescent method to measure cell viability in real time using a simple, plate-based method. The assay involves adding NanoLuc luciferase and a cell-permeant prosubstrate to cells in culture. Viable cells reduce the proprietary prosubstrate to generate a substrate for NanoLuc luciferase. This substrate diffuses from cells into the surrounding culture medium, where it is rapidly used by the NanoLuc Enzyme to produce a luminescent signal. The signal correlates with the number of viable cells, making the assay well suited for cytotoxicity studies.\nTox21 Assay Protocol Summary: The mixture of Hek293 cell suspension and reagents were dispensed at 600cells/6 ul/well in 1536-well tissue culture treated black solid bottom plates using a Multidrop dispenser. After the assay plates were incubated at a 37 C/5% CO2 incubator for 5 hours, 23 nL of compounds dissolved in DMSO, positive and negative controls was transferred to the assay plate by a pintool work station. The plates were incubated at 37 C for 40 hours. The luminescence intensity were measured at 0h, 8h, 16h, 24h, 32h and 40h time points using ViewLux plate reader during compound treatment.", "values": [
      {"compound": "CNC(=O)[C@H]1O[C@@H](n2cnc3c(NCc4cc(Cl)ccc4OCc4cc(C)no4)ncnc32)[C@H](O)[C@@H]1N", "Potency": "inactive"},
      {"compound": "C=C(C)C(=O)OCc1ccccc1", "Potency": "inactive"},
      {"compound": "O=C(O)CCSSCCC(=O)O", "Potency": "inactive"},
      {"compound": "CC(=O)NCCCCCC(=O)O", "Potency": "inactive"},
      {"compound": "CC(COC(C)(C)C)OCCCO", "note": "(stereo not given)", "Potency": "inactive"},
      {"compound": "CC(=O)N[C@@H](CCC(=O)O)C(=O)O", "Potency": "inactive"},
      {"compound": "COc1cc(C(=S)N2CCOCC2)cc(OC)c1OC", "Potency": "inactive"},
      {"compound": "CC(=O)c1sc(C)nc1C", "Potency": "inactive"},
      {"compound": "CCCC/C=C\\CCCCCCCCCC=O", "Potency": "inactive"},
      {"compound": "CCn1ccc(NS(=O)(=O)c2ccc(N)cc2)nc1=O", "Potency": "inactive"},
      {"compound": "CC(C(=O)O)c1ccc2c(c1)CC(=O)c1ccccc1S2", "note": "(stereo not given)", "Potency": "inactive"},
      {"compound": "O=C1c2ccccc2C(=O)C1c1ccccc1", "Potency": "inactive"},
      {"compound": "CCCCCCCCC(=O)Cl", "Potency": "inactive"},
      {"compound": "C=CCCCCCCCCCCCC", "Potency": "inactive"},
      {"compound": "O=C(O)c1ccc(Cl)cc1Cl", "Potency": "inactive"},
      {"compound": "CC(C)C(=O)OCCc1ccccc1", "Potency": "inactive"},
      {"compound": "CC1=C(C(=O)O)N2C(=O)[C@@H](NC(=O)[C@H](N)c3ccc(O)cc3)[C@H]2SC1", "Potency": "inactive"},
      {"compound": "NS(=O)(=O)c1cc2c(cc1Cl)CN(C1CCCCC1)C2=O", "Potency": "9.52 µM (active)"},
      {"compound": "NC(CO)C(=O)NNCc1ccc(O)c(O)c1O", "note": "(stereo not given)", "Potency": "inactive"},
      {"compound": "N[C@@H](CCC(=O)Nc1ccc([N+](=O)[O-])cc1)C(=O)O", "Potency": "inactive"},
      {"compound": "NCCN1CCOCC1", "Potency": "inactive"},
      {"compound": "CC(C)(C)OC(=O)c1ccc(O)cc1", "Potency": "inactive"},
      {"compound": "CCN(C)C(=O)Oc1cccc([C@H](C)N(C)C)c1", "Potency": "inactive"},
      {"compound": "C[C@H](N)[C@H](O)c1cccc(O)c1", "Potency": "inactive"},
      {"compound": "CCCCCOC(=O)CCC", "Potency": "inactive"},
      {"compound": "COCCOCCOCCOCCO", "Potency": "inactive"},
      {"compound": "Cc1cc(C(C)(C)C)c(O)c(C)c1CC1=NCCN1", "Potency": "inactive"},
      {"compound": "CCCCOCCOC(=O)COc1nc(Cl)c(Cl)cc1Cl", "Potency": "inactive"},
      {"compound": "CC(C)CCCC(C)(C)O", "Potency": "inactive"},
      {"compound": "Oc1ccccc1-c1nnco1", "Potency": "inactive"},
      {"compound": "N[C@@H](CCC(=O)N[C@@H](CS)C(=O)NCC(=O)O)C(=O)O", "activity change, negative = cytotoxicity": "10.5% [at 15.8 µM]"},
      {"compound": "On1nnc2ccccc21", "Potency": "inactive"},
      {"compound": "FC(F)(F)c1ccccc1-n1ccnc1", "Potency": "inactive"},
      {"compound": "COC(=O)[C@@H]1[C@H]2C[C@H]3c4[nH]c5ccccc5c4CCN3C[C@@H]2CC[C@@H]1O", "Potency": "inactive"},
      {"compound": "CCC(C)NC(N)=O", "note": "(stereo not given)", "Potency": "inactive"},
      {"compound": "CCCCCCCCCCCCCC", "Potency": "inactive"},
      {"compound": "Nc1cccc(O)c1", "Potency": "inactive"},
      {"compound": "O=C1c2cccc3c2[C@H](CCC3)CN1[C@@H]1CN2CCC1CC2", "Potency": "inactive"},
      {"compound": "COCCOCCOCCOCCOCCO", "Potency": "inactive"},
      {"compound": "O=C(OCC1(COC(=O)c2cccnc2)CCCC(COC(=O)c2cccnc2)(COC(=O)c2cccnc2)C1O)c1cccnc1", "Potency": "inactive"}
    ]}
  ]
}
